Bioassay records: PubChem, National Center for Advancing Translational Sciences (NCATS)
A selection: hits, their analogues and other compounds. The true share with any hit is near 7.4%.
NPC1 prom act – qHTS Assay for NPC1 Promoter Activators | Huh7 NPC1 promoter luciferase reporter, 24 h | 2.4% of 320,000 active | Potency, µM (series often up to 9.22 µM), for inactives: at the top dose activation, most hits filed as activators; further: % of control where 0% means no effect; nearly all actives have a fitted effect of over 60% in size
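Stable NPC1-promoter luciferase Huh7 line; cpd (DMSO) 24 h, 37 °C, 5% CO2; Amplite luciferase reagent 10 min RT; luminescence readout. qHTS format.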
Rab9 prom act – qHTS Assay for Rab9 Promoter Activators; Huh7 Rab9 promoter-luciferase reporter, luminescence, 24 h; Potency, µM (titrated, usually from 9.22 µM), for the others: at the top dose activation, negative = inhibition, hits mostly activators; 2.8% of 320,000 active; further: % of control where 0% means no effect; nearly all actives have a fitted effect of over 60% in size
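Luciferase signal after 10 min detection reagent at ambient indicates Rab9 promoter upregulation; stably transfected Huh7 cells were treated 24 h with compound in DMSO at 37 °C, 5% CO2.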
SMN2 splice enh – qHTS Assay for Enhancers of SMN2 Splice Variant Expression; Potency, µM (titrated, usually from 46.1 µM), without a hit: at the highest dose activity change, positive = activation, usual class: activators; 2.8% of 210,000 active; HEK293 SMN2-luciferase splicing reporter, luminescence, 30-36 h; further: % of control where 0% means no effect; nearly all actives have a fitted effect of over 55% in size
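qHTS luciferase splicing reporter: luminescence rises when SMN2 exon 7 is included in transfected HEK293 cells. Compound exposure lasted 30-36 h at 37C, with 4.5 mM final sodium butyrate as control, followed by a ONE-Glo read.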
ELG1 genotoxic – qHTS screen for small molecules that induce genotoxicity in human embryonic kidney (HEK293T) cells expressing luciferase-tagged ELG1. HEK293T ELG1-luciferase reporter, luminescence, 16 h. Potency, µM (series often up to 46 µM), without a hit: top-dose activity change, positive = activation, usual class: activators. AID 504466, 2011. 1.3% of 330,000 active; further: % of control where 0% means no effect; nearly all actives have a fitted effect of over 60% in size
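Quantitative HTS format in 1536-well plates. HEK293T ELG1-luciferase reporter cells receive test compound and are incubated 16 hr at 37 °C, 5% CO2; ONE-Glo added, 30 min room temperature, then luminescence read.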
FLuc counter – qHTS profiling assay for firefly luciferase inhibitor/activator using purifed enzyme and Km concentrations of substrates (counterscreen for miR-21 project); purified FLuc, Km substrates, luminescence inhibition; Potency, µM (highest dose often 57.5 µM), inactives show at the top dose activity change, negative = inhibition, hits mostly inhibitors; Luciferin 4-monooxygenase (Photinus pyralis), P08659; 6.9% of 360,000 active;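 further: plate controls were vehicle for no effect and reference inhibitor for full effect; nearly all actives have a fitted effect of over 55% in size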
Target sequence (P08659 whole entry, looked up): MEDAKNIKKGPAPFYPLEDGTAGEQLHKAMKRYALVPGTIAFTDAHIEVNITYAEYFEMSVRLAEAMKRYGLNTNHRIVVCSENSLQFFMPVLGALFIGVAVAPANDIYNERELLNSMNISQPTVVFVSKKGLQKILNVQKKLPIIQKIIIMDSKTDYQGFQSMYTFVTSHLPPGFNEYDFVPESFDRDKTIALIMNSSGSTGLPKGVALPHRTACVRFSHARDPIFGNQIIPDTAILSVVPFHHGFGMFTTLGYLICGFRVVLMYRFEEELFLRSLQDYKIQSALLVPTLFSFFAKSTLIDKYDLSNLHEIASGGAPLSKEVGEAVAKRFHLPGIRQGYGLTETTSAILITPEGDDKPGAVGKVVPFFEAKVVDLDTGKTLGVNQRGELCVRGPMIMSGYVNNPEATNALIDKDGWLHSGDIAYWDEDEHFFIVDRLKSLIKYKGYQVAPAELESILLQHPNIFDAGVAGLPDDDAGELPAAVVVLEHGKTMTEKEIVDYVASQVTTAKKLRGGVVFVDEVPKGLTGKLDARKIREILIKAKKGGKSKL
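Biochemical qHTS of compounds, final roughly 60 µM downward over six points, against 10 nM purified firefly luciferase using Km concentrations of substrates (10 uM D-luciferin, 10 uM ATP) in Tris acetate pH 7.5 buffer; luminescence output.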
Starred values were filed as active, the others as inactive; ? = inconclusive; · = no result shown; [ ] = dose if it differs, or a comment. The call rests on the fitted dose curve; in most records, active means well fitted curve in the direction sought with a large enough effect; inconclusive means small, poorly fitted or top-dose-only effect, or another doubt; inactive means no such curve, though single readings can be large; an effect the other way counts as inactive or inconclusive. Potency means the concentration at half of the fitted maximal effect.

SMILES	NPC1 prom act	Rab9 prom act	SMN2 splice enh	ELG1 genotoxic	FLuc counter
CN(C)/C=N/c1ncc(C(=O)c2ccc(-c3ccccc3)cc2)s1	-1%	-4%	-24%	-5%	21µM*
O=C(N/N=C/c1ccccn1)c1cc(-c2ccc(Br)cc2)nc2ccccc12	-4%	-3%	·	?	5.4µM*
COc1ccc(C(=O)Nc2ccccc2C(=O)NC(Cc2ccc(O)cc2)C(=O)NNC(=O)c2ccncc2)cc1 (stereo unspecified)	-1%	13%	29%	2%	12µM*
COc1cc(/C=C2/C(=O)NN(c3cccc(F)c3)C2=O)ccc1OC(=O)c1ccco1	5%	1%	-13%	12%	24µM*
O=C(CSc1nc2ccccc2n1Cc1ccc(F)cc1)N1CCN(c2ccc(F)cc2)CC1	·	·	·	·	2%
Cc1c(C)n(Cc2ccccc2)c2ccc(C(=O)NCCc3ccccc3Cl)cc12	·	·	·	·	-15%
CC(=O)c1ccc(S(=O)(=O)N(C)C(C)CCc2ccco2)cc1 (stereo unspecified)	-5%	-3%	·	-4%	-1%
O=C(CSc1nnc(-c2ccc(C(F)(F)F)cn2)o1)Nc1cccc(Cl)c1	3.2µM*	?	·	?	·
CCN(CC(=O)Nc1ccc(NC(C)=O)cc1)C(=O)c1ccc2c(c1)S(=O)(=O)N=C1CCCCCN12	0%	-1%	·	-10%	11µM*
COc1ccccc1C(=O)N1CCc2ccccc21	-6%	-1%	-8%	5%	5%
COc1ccc(NC(=O)N2CCC3(CC2)CCN(C(=O)c2cccc(F)c2)CC3)cc1	·	·	-5%	·	·
Cc1cc(C(=O)Cn2cc([N+](=O)[O-])ccc2=O)c(C)n1CC1CCCO1 (stereo unspecified)	-3%	12%	·	3%	-9%
Cc1ccsc1/C=C1/C(=O)NN(c2ccccc2)C1=O	?	-4%	-4%	-7%	9.5µM*
Cc1ccc(C2=NN(C(=O)c3ccco3)C(O)(C(F)(F)F)C2)cc1 (stereo unspecified)	-1%	-2%	·	-2%	19µM*
CSc1ccc(C(=O)N2CCC(n3nccc3NC(=O)C3CC3)CC2)cc1	-1%	4%	·	1%	1%
COc1ccc(/C=C2\SC(=S)N(CCCC(=O)Nc3ccc(O)cc3)C2=O)cc1	-10%	-17%	·	-1%	?
Cc1ccc(-n2nc3ccc(N)cc3n2)cc1	?	0.5µM*	3.2µM*	1.4µM*	0.54µM*
Cc1nc2cc3ccccc3cc2c(=O)[nH]1	?	?	?	?	13µM*
Cc1ccnc(NC(=O)c2cc3cc(F)ccc3s2)c1	2.2µM*	1.4µM*	·	?	2.7µM*
Cc1cccc(NC(=O)CSCC(=O)N2CCN(C(=O)c3ccco3)CC2)c1	-2%	-4%	·	2%	-2%
C/C(=N\Nc1nc(C(C)(C)C)cs1)c1ccccc1	1.4µM*	1.1µM*	·	3.7µM*	2.1µM*
O=C(c1cc(-c2ccncc2)nc2ccc(Br)cc12)N1CCN(c2ccccn2)CC1	·	·	-28%	·	17µM*
COc1ccc(-c2cc([C@H](O)C3CCCCN3)c3ccccc3n2)cc1 (stereo partly specified)	·	·	-4%[9.22 µM]	·	·
O=c1c2cn[nH]c2[nH]c(=S)n1-c1ccccc1F	2.8µM*	?	14µM*	6.5µM*	1.2µM*
CN(C)c1ccc(S(=O)(=O)N2CCCCC2)cc1NC(=O)C1=COCCO1	-1%	-2%	·	-2%	5%
SMILES	NPC1 prom act	Rab9 prom act	SMN2 splice enh	ELG1 genotoxic	FLuc counter
COc1ccc(NC(=S)N2CCC(c3ccccc3)C2)cc1 (stereo unspecified)	2.5µM*	2µM*	·	9.2µM*	6.7µM*
COc1ccc(-c2nc3c(c4c2C[C@H](c2ccccc2)OC4)CN(S(=O)(=O)c2ccc(C)cc2)CC3)c(C)c1	·	·	-4%[9.22 µM]	·	·
C=C(C)CNC(=O)c1ccc2nc(Cc3ccc(OC)cc3)oc2c1	2.2µM*	2.8µM*	·	?	11µM*
Cc1cc(=O)oc2cc(NC(=O)c3ccccc3C(=O)O)ccc12	2%	-2%	·	-3%	11µM*
COc1cccc(NC(=O)c2nnn(CCc3ccccc3)c2N)c1	28%	28%	?	?	15µM*
CCOC(=O)C1=C(Cc2ccc(Cl)cc2)C(=O)c2ccccc2C1=O	6%	-10%	-26%	-6%	21µM*
CCOc1ccc(Nc2ncnc3c2cnn3-c2ccccc2)cc1	21%	25%	-2%	18µM*	5%
Cc1noc(C)c1C(=O)OCC(=O)NCc1ccc(Cl)cc1	-1%	-2%	·	3%	-9%
COc1ccc(OC)c(NC(=O)c2cc3c(s2)-c2ccccc2SC3)c1	·	·	-12%	·	-14%
CCn1cc(-c2n[nH]c(=S)n2-c2ccc(C)cc2Br)c(=O)c2ccc(C)nc21	-3%	0%	·	3%	4%
Cc1ccc(CN2C(=O)CSC2c2ccccc2F)cc1 (stereo unspecified)	-4%	-1%[1.84 µM]	·	4%	-1%
CC(=O)N/C(N)=N/c1nc2cc(C)ccc2o1	1.4µM*	0.79µM*	·	9.2µM*	5.4µM*
CCOc1ccc(-c2cc(C(=O)NCCc3ccc(C)cc3)c3ccccc3n2)cc1	·	·	·	·	1.3µM*
COc1ncc2nc(-c3cc(F)cc(F)c3)c(=O)n(CCc3ccccc3)c2n1	·	·	-14%	·	·
Cc1ccccc1N1CCN(C2=NC(=O)/C(=C\c3cccs3)S2)CC1	-1%	11%	?	1%	9.5µM*
CCN(CC(=O)Nc1cc(Cl)ccc1C)C(=O)c1oc2ccc(OC)cc2c1C	0%	-5%	·	0%	?
CC(Sc1ccccc1)C(=O)N1CCN(S(=O)(=O)c2ccc(Cl)cc2)CC1 (stereo unspecified)	1%	-2%	·	-13%	-1%
Cc1nnc(SCC(=O)NC2CCCCCC2)n1N	-1%	-10%	·	1%	-1%
CCn1c2ccccc2c2nnc(N3CCN(c4cccc(Cl)c4)CC3)nc21	·	·	·	·	-8%
O=C(CSc1nncn1-c1ccccc1)Nc1ccc(F)cc1F	0%	-2%	·	0%	0%
Cc1cccc(C(=O)NCC(=O)OCC(=O)c2ccc(C)s2)c1	·	·	·	3%	·
C=C1C[C@H](O)[C@@H]2[C@H](OC(=O)[C@H]2C)[C@H]2[C@H](C)[C@@H](O)C[C@@H]12	-3%	-3%	·	1%	2%
O=S(=O)(c1ccccc1)n1nc(-c2ccc(Cl)cc2)nc1NCc1ccccc1	·	·	19%	·	2%
O=C(Nc1ccccc1)C1=C[C@@H](C2CC2)C[C@@H](OCc2ccc(CO)cc2)O1	11%	18%	·	10%	11µM*
Cc1ccc(C2=Nn3c(COc4ccc(Cl)cc4)nnc3SC2CC(=O)O)cc1 (stereo unspecified)	-4%	-6%	·	3%	-1%
O=C(O)CCC(=O)c1ccc(-c2ccccc2)cc1	25%	?	29%	9%	8.5µM*
Cc1cc(NC(=O)CCS(=O)(=O)c2cc(Br)cc3c2N(C(=O)C2CC2)CC3)ccc1Br	·	·	-5%	·	-11%
